Measurements reported in PubChem BioAssay.
“And” between values parts separate entries of the source, which are not always exact repeats. Identical values can stand only once. The source made the active and inactive calls. Cut-off read from the data, not from the text of the source, unless noted: active = nuclear beta-catenin stimulation mostly above about 4.2% (no sharp cut-off); inactive = mostly below about 10%.

Experiments:
[1] = Wnt pathway potentiators raising nuclear beta-catenin – imaging, WNT3A-conditioned medium, mouse C2C12, NPC library, primary screen (AID 1117326); conditions: stronger effect = higher value
[2] = stimulators of insulin release from INS-1E, primary screen, cell-based, 5 mM glucose, NPC library (AID 1117329;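 active = compound raises insulin release from rat beta cells at 5 mM glucose, no numeric limit stated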); conditions: rat INS-1E insulin secretion, at 10 µM, stronger effect = higher value
[3] = growth inhibition of GSK3B-pretreated HCT116 cells – cell-based, CellTiter-Glo, 0.2 to 20 µM (AID 1117336;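 active = compounds lowering colon cancer cell viability after pretreatment blocking the GSK3B kinase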); conditions: HCT116 viability after GSK3B inhibitor, at 20 µM, stronger effect = higher value
[4] = inhibition of endothelial tube formation, primary screen, imaging, VEGF stimulated, CD31 staining, tube area, NPC library (AID 1117340;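 active = compound that reduces growth-factor-driven endothelial tube area in a mixed cell culture, no cutoff stated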); conditions: VEGF-stimulated ADSC/ECFC co-culture, at 10 µM, stronger effect = higher value
[5] = GLP1 release stimulators, primary, NCI-H716, NPC library (AID 1117341;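 active = compound raises GLP1 secretion from the human gut endocrine cells, with no numeric limit stated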); conditions: NCI-H716 cells, at 10 µM, stronger effect = higher value
[6] = HCT116 colon cancer cell growth inhibition, primary screen, CellTiter-Glo luminescence, NPC library (AID 1117342;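 active = compounds that lower survival of HCT116 colon cancer cells in the luminescence readout, no numeric limit stated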); conditions: at 20 µM (top of the series)
[7] = reduced SW480 viability measured with CellTiter-Glo, NPC library, primary (AID 1117343;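 active = compounds that lower viability of the colon cancer cells in the luminescence readout, with no numeric limit stated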); conditions: CellTiter-Glo luminescence; at 20 µM (top of the series)
[8] = NPC library primary testing for decreased DLD-1 cell viability via CellTiter-Glo (AID 1117346;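 active = compounds that lower survival of DLD-1 colon cancer cells in the luminescence readout, no cutoff given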); conditions: DLD-1 viability, CellTiter-Glo luminescence; at 20 µM (top of the series)
[9] = biological target: 6-phosphogluconate dehydrogenase, decarboxylating (Homo sapiens) (UniProt P52209); test: inhibition of human phosphogluconate dehydrogenase – biochemical, recombinant enzyme, NADPH absorbance, primary screen (AID 1159550;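 active = at least 20% inhibition of 6-phosphogluconate dehydrogenase activity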); conditions: recombinant 6PGD, NADPH absorbance 341 nm; at 10 µM; stronger effect = higher value
6-phosphogluconate dehydrogenase, decarboxylating (Homo sapiens), sequence (P52209 whole entry, looked up): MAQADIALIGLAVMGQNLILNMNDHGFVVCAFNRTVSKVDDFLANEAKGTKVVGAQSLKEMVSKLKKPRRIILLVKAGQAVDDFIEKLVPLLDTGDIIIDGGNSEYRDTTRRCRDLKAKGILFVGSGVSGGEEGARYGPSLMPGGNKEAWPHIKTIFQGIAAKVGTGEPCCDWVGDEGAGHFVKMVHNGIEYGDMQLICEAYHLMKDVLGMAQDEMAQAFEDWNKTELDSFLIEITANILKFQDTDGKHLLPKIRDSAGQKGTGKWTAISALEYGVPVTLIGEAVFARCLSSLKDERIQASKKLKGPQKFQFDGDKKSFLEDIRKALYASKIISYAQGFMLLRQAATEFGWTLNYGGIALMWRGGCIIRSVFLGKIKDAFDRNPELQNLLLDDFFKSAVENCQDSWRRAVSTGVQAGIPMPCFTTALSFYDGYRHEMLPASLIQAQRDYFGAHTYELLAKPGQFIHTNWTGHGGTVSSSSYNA

[10] = modulation of C. elegans fzo-1 (AID 1259413; call rule not given here;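 note: fzo-1 mutant C. elegans worms in liquid wells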); conditions: C. elegans fzo-1 modulator screen, mean read-out; stronger effect = higher value
[11] = EMT-state selective cytotoxicity in co-culture – imaging, PC-3E GFP, TEM4-18 mCherry, primary screen (AID 1345086;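 active = compounds killing one labelled cell type while sparing the other, by normalised counts and ratio limits, not self-fluorescent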;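 for all read-outs here: cells exposed to compound for 72 h before imaging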;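 for red/green cell ratio (normalised): normalised mesenchymal count divided by normalised epithelial count so high means epithelial killing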); conditions: PC-3E GFP / TEM4-18 mCherry co-culture, imaging cell counts, at 1 µM; for red/green cell ratio (normalised): actives lie on both sides, counts scaled to control wells, 1 = unselective
[12] = MELAS cybrid and Rieske KO viability enhancers – cell-based, MELAS cybrids, Rieske KO mouse fibroblasts, CellTiter-Glo, primary screen (AID 1508586;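 active = mean z-score across replicates of 1.96 or higher in either the MELAS or the Rieske mutant cell line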;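 note: z relative to plate mean and SD of compound and empty wells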); conditions: low glucose
[13] = biological target: NAD(+) hydrolase SARM1 (Homo sapiens) (UniProt Q6SZW1); test: blocking NAD cleavage by SARM1 SAM-TIR – cell lysate, NAD-Glo luminescence (AID 1508614;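 active = compound whose remaining NAD level is above about 45 nM, limit read from the data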;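 note: higher remaining NAD means stronger inhibition of SARM1 NADase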); conditions: SAM-TIR HEK293T lysate NADase, at 1 µM, stronger effect = higher value
NAD(+) hydrolase SARM1 (Homo sapiens), sequence (Q6SZW1 whole entry, looked up, the tested form may be a part): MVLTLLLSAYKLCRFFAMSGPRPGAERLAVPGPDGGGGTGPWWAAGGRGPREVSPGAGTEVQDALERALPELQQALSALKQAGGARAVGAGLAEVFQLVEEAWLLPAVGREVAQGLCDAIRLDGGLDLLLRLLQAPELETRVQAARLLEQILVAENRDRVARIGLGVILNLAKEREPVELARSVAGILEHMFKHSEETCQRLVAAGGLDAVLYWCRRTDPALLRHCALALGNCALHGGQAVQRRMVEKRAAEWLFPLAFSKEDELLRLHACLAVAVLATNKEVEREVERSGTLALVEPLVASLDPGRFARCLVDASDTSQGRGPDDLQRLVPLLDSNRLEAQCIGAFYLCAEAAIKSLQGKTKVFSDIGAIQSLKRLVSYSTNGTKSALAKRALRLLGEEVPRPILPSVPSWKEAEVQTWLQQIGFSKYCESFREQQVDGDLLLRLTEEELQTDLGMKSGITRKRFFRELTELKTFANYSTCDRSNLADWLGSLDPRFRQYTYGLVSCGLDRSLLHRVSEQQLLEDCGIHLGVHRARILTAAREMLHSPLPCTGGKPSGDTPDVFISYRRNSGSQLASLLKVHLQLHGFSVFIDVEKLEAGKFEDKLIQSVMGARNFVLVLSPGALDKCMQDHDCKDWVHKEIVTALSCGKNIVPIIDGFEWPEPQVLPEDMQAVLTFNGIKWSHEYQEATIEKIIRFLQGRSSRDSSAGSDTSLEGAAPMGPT

[14] = biological target: Mitogen-activated protein kinase 7 (Homo sapiens) (UniProt Q13164); test: Gal4-ERK5 driven luciferase induction – cell-based, HTS, primary screen (AID 1508626;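 active = luciferase signal above three times the same-plate solvent-only control wells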;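 note: luciferase driven by Gal4-ERK5 fusion binding five Gal4 sites before minimal TATA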); conditions: HeLa Gal4-ERK5 transactivation, 18 h, at 5 µM, stronger effect = higher value
Mitogen-activated protein kinase 7 (Homo sapiens), sequence (Q13164 whole entry, looked up, the tested form may be a part): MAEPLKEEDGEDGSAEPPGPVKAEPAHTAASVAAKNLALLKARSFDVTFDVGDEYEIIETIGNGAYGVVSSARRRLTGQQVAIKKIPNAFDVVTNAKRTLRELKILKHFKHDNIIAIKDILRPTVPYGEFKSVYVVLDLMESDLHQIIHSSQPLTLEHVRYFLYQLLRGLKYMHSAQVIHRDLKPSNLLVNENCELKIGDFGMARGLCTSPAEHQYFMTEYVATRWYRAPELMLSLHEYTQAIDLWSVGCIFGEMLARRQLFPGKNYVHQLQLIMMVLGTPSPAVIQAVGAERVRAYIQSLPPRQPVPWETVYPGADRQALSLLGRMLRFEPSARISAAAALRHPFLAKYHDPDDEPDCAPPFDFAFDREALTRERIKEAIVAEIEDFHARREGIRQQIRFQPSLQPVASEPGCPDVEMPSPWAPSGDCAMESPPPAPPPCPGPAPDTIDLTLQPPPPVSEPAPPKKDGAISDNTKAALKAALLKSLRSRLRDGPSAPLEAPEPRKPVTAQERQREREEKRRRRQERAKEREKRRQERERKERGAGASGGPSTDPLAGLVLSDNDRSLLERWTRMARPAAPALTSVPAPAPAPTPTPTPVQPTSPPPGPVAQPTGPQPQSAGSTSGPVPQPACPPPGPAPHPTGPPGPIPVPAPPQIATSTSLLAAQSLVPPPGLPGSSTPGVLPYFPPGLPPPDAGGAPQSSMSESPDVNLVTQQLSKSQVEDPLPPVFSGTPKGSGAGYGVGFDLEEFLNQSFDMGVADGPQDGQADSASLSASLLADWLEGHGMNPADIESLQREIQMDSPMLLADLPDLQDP

F380Y = test: BK channel mutant inhibitors and activators – cell-based, U2OS BacMam, thallium flux, beta subunits, selectivity assay, profiling panel (AID 1259406;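 active = thallium flux through the channel raised or lowered by more than 3 SD from vehicle-only wells, actives on both sides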;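 note: initial slope of Thallos dye fluorescence rise after thallium is added; log ratio against the mean of 0.3% DMSO vehicle wells on the same plate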); conditions: U2OS BacMam BK variants, at 30 µM
F380Y/beta1 = test: as above; conditions: U2OS BacMam BK variants, at 30 µM
F380Y/beta2Delta = test: as above; conditions: U2OS BacMam BK variants, at 30 µM
F380Y/beta4 = test: as above; conditions: U2OS BacMam BK variants, at 30 µM
[15] = growth inhibition, single agents and combos, ICB984, cell-based, cisplatin or BGB combos, synergistic combos for chromothripsis tumors (AID 1671451; call rule not given here;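 note: cells exposed for 96 hours before readout; 0% = vehicle DMSO and 100% = killing by high DMSO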); conditions: ICB984 medulloblastoma cells, drug combinations, stronger effect = higher value
[16] = measured here: epithelial PC-3E GFP cell survival
[17] = measured here: mesenchymal TEM4-18 mCherry cell survival
[18] = MELAS cybrid survival, CellTiter-Glo 48 h, stronger effect = higher value
[19] = Rieske KO mouse fibroblast survival, CellTiter-Glo 72 h

SMILES: CCCCOCCOC(=O)c1cccnc1
- nuclear beta-catenin stimulation ([1]; at 10 µM): 1.3% (inactive)
- nuclear beta-catenin stimulation ([1]; stimulation, at 2 µM): -0.3%
- insulin secretion stimulation [2]: 2.6% (inactive)
- viability decrease [3]: -29.5% (inactive)
- tube area decrease [4]: 1.8% (inactive)
- GLP1 secretion stimulation [5]: 2.3% (inactive)
- inhibition of viability [6]: -11.9% (inactive)
- viability decrease (inhibition) [7]: 18.6% (inactive)
- viability decrease (inhibition) [8]: -20.5% (inactive)

SMILES: CN(C)CCCN1c2ccccc2CCc2ccc(Cl)cc21
- nuclear beta-catenin stimulation ([1]; at 10 µM): 2.9% (inactive)
- nuclear beta-catenin stimulation ([1]; stimulation, at 2 µM): 2.5%
- insulin secretion stimulation [2]: 5.4% (inactive)
- viability decrease [3]: -53% (inactive)
- tube area decrease [4]: 23.1% (inactive)
- GLP1 secretion stimulation [5]: 13.3% (inactive)
- inhibition of viability [6]: 67.4% (active)
- viability decrease (inhibition) [7]: 61.1% (active)
- viability decrease (inhibition) [8]: 61.8% (active)
- inhibition [9]: 13.8% (inactive)
- mean signal [10]: 222 (inactive)
- red/green cell ratio (normalised) [11]: 1.09 (inactive)
- normalised cell number [11, 16]: 0.96
- normalised cell number [11, 17]: 1.05
- z-score [12, 18]: -0.661 (inactive) and 0.117 (inactive)
- z-score [12, 19]: -0.587 and 0.253
- remaining NAD [13]: 10 nM (inactive)
- luciferase signal [14]: 32 AU (inactive)
- log fold change Tl+ flux (F380Y): -0.0375 (inactive)
- log fold change Tl+ flux (F380Y/beta1): -0.109 (inactive)
- log fold change Tl+ flux (F380Y/beta2Delta): -0.0656 (inactive)
- log fold change Tl+ flux (F380Y/beta4): 0.151 (active)

SMILES: c1ccc([C@H]2CN3CCSC3=N2)cc1
- nuclear beta-catenin stimulation ([1]; at 10 µM): -0.8% (inactive)
- nuclear beta-catenin stimulation ([1]; stimulation, at 2 µM): -0.5%
- insulin secretion stimulation [2]: 0.8% (inactive)
- viability decrease [3]: -1.75% (inactive)
- tube area decrease [4]: 2.3% (inactive)
- GLP1 secretion stimulation [5]: -1.2% (inactive)
- inhibition of viability [6]: -2.5% (inactive)
- viability decrease (inhibition) [7]: -10.8% (inactive)
- viability decrease (inhibition) [8]: -6.9% (inactive)
- inhibition [9]: -3.99% (inactive)
- z-score [12, 18]: -0.321 (inactive) and -0.38 (inactive)
- z-score [12, 19]: -0.0854 and -1.67
- remaining NAD [13]: 10 nM (inactive)
- luciferase signal [14]: 44 AU (inactive)

SMILES: COC(=O)c1ccc(NC(C)=O)cc1OC
- nuclear beta-catenin stimulation ([1]; at 10 µM): -0.5% (inactive)
- nuclear beta-catenin stimulation ([1]; stimulation, at 2 µM): -1.4%
- insulin secretion stimulation [2]: -1.4% (inactive)
- viability decrease [3]: 13.4% (inactive)
- tube area decrease [4]: -3.1% (inactive)
- GLP1 secretion stimulation [5]: -1.8% (inactive)
- inhibition of viability [6]: 1.7% (inactive)
- viability decrease (inhibition) [7]: -18.6% (inactive)
- viability decrease (inhibition) [8]: -4.9% (inactive)

SMILES: CCN(CC)CCCC(C)Nc1c2ccc(Cl)cc2nc2ccc(OC)cc12 (centres undefined)
- nuclear beta-catenin stimulation ([1]; at 10 µM): 3.9% (inactive)
- nuclear beta-catenin stimulation ([1]; stimulation, at 2 µM): 1.8%
- insulin secretion stimulation [2]: 84.6% (active)
- viability decrease [3]: 103% (active)
- tube area decrease [4]: 97.1% (active)
- GLP1 secretion stimulation [5]: 7.1% (inactive)
- inhibition of viability [6]: 102% (active)
- viability decrease (inhibition) [7]: 122% (active)
- viability decrease (inhibition) [8]: 97.7% (active)
- inhibition [9]: 1.31% (inactive)
- red/green cell ratio (normalised) [11]: 1.37 (inactive)
- normalised cell number [11, 16]: 0.76
- normalised cell number [11, 17]: 1.04
- z-score [12, 18]: 0.298 and 1.99 (active) and 1.02
- z-score [12, 19]: 6.25 and 5.35 and 3.32
- remaining NAD [13]: 10 nM (inactive)
- luciferase signal [14]: 1610 AU (active)
- inhibition ([15]; BGB IC20 combo, at 0.005 µM): -4.02%
- inhibition ([15]; BGB IC40 combo, at 0.005 µM): 16.5%
- inhibition ([15]; BGB IC40 combo, at 0.05 µM): 90.3%
- inhibition ([15]; at 0.5 µM): -2.08% (inactive)
- inhibition ([15]; cisplatin combo, at 0.05 µM): 90%
- inhibition ([15]; cisplatin combo, at 0.5 µM): -4.11%
- inhibition ([15]; cisplatin combo, at 5 µM): -21.6%
- inhibition ([15]; measured here: 5 uM single agent, at 5 µM): 1.6%
